# In all, about 25,000 sequences were measured (“ln(normalized median fluorescence intensity)”: median about 9.3, highest 2% from about 10 on). This excerpt belongs to a sample that is enriched for the highest values.
# System: PF3D7_0420300 AP2 domain 1 (GST-tagged)
# Experiment: gcPBM binding intensity (ln(normalized median fluorescence intensity)); higher = stronger DNA binding
# In short: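 GST-fused DNA-binding domains of P. falciparum, expressed in E. coli, were applied at about 25 μg on average for 1 h to an Agilent 4 × 180k array of primer-extended double-stranded 36-bp intergenic genomic probes and negative controls. Binding intensity is the highest Masliner-normalised natural-log median intensity across replicate spots of either probe orientation, measured with Alexa488 anti-GST antibody and a 488 nm scan.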
row,Sequence,gcPBM binding intensity (ln)
1,CAAAAAATTCAACACACACACACACCGATAAATAAA [CACACA_site8330],10.2
2,GCTCAATTTTTGGGTACACACAAATGTATAAGAATA [CACACA_site7178],9.22
3,AATATAAATAAAAACACACACACACCCATATATATA [CACACA_site2267],10.1
4,AGAAAGAAAATATATACACACAAAAAAAAATATATA [CACACA_site1412],9.93
5,AAACCGTGGGAGCACACACACACACCGACACATATA [CACACA_site4338],10.1
6,AGCACAGACGGACACACACACACACCCACAGACACA [CACACA_site4358],10.2
7,ATATTTTTTTTTTTCACACACATTTAGATTGTATTA [CACACA_site3137],9.86
8,AATACAGACAGACACACACACAAAATAAAATACAAA [CACACA_site245],10.1
9,ACAAATAAAAATATTACACACACTATTATATTGATA [CACACA_site1494],9.86
10,TGTGTAAGATCTTGGATGATGATAAGAATCTACTAG [CACACA_negctrl_site1167],9.11
11,AAGGATCACCCACAAACACACATATATATATATATA [CACACA_site559],9.76
12,CACAAACAAAGACACACACACACACGCACAAAAATG [CACACA_site7193],10.1
13,AACTTTGGCAAACACACACACACACCCACACCCACA [CACACA_site588],10.3
14,CCTAAATTATATTATGCACACTTAAAAATATATTTA [CACACA_site5861],9.14
15,ATAATAAAAAAAAATGCACACATATATATATATATA [CACACA_site8766],9.21
16,ATAAAAAGGAGACACACACACACACGCATATTTATA [CACACA_site6551],10.3
17,AAATAAATAATATGTAAACACACAAAAAATAAAAAT [CACACA_site8307],9.72
18,CTTTTTAATGAATACACACACACACCGATATATATA [CACACA_site5296],10.1
19,TTTTCAGAAAAGAGAAACTTTATTTTTCACAACCGA [TGCATGCA_negctrl_site389],8.85
20,AAAAAAAAAAAAAAGGTGCATACTTTGAATTAATAT [GTGCAC_site9401],9.2
21,TATCCATATTTGTTCACACACACACCGATTTATATA [CACACA_site5888],10.1
22,TTAATTATAATTATATGTACGAACTTTTTTTTTTTT [XGTACX_site6586],9.14
23,ACTTGTAAGAAACACACACACACACCGATATATATA [CACACA_site4594],10.4

row,Sequence,gcPBM binding intensity (ln)
1,TTGTAAGAAAAACACACACACACATATATATATATA [CACACA_site795],9.95
2,CATACACCCATACATACACACATACATACACCCATA [CACACA_site5124],9.78
3,AAAAAAAAAAGAAACACACACATATATATATAGAAT [CACACA_site1777],10.1
4,AAAAAAAAAAAAAAATACAAGCACATTTATATAAGC [GTGCAC_negctrl_site695],9.46
5,ATAATATCATCAAACGCACACATACATAAATATATT [CACACA_site5230],9.55
6,AAAAAAAAAAAAAAAACACACACATATATATATATA [CACACA_site8571],9.51
7,AAATACTGATTTGGTTGTACATGTGCACTATATAAC [XGTACX_site3795],9.35
8,TTATTTTTTAAAAGTAGTACAAATTTTTATAGAAAA [XGTACX_site7407],8.46
9,TATAGATACCTATACACACACACACGGACATATATA [CACACA_site7585],10.2
10,TGTAATAATCTTCATTTCTTTTTTTTTTTTTTTTGT [CACACA_negctrl_site1388],8.96
11,AAAAAAAACAGACACACACACACATATACATACATA [CACACA_site2665],10.2
12,AATACATACAGACACACACACACATATAAATAAATA [CACACA_site7642],10.2
13,AATACATACATACATACATGCATATATATATATATA [TGCATGCA_site462],9.42
14,ACCATACATACATACACACACACACGCATATTTATA [CACACA_site7386],10.4
15,CAAATACAGAAACACACACACATATACATATATATA [CACACA_site3498],9.97
16,ATATAGTAAATTGGTAGTACATAAAATGATTTTATG [XGTACX_site4143],9.26
17,ATTATATTATATTATACATGCATAATATTATATAAA [TGCATGCA_site647],9.17
18,AAAAATAGACAAAAGAGTACAAGAAAAAAAGGGTTC [XGTACX_site7843],9.86
19,AATTAACAAAAACACACACACACACCGACAAAAAAA [CACACA_site4444],10.3
20,AATATTATAATATAAACACACAAAATTCAATTATAT [CACACA_site3789],9.69
21,GATATTAAAATATGTAGTACACATATTATATCATAT [XGTACX_site4167],9.18
22,TATATATATAGACACACACACATATAAATAAATAAA [CACACA_site444],10.1
23,ATTAATAAATAAATGACACACACACCCACAAAAAAA [CACACA_site8839],9.97

row,Sequence,gcPBM binding intensity (ln)
1,CATAAATACATACATACACACATATATATATATATA [CACACA_site2106],9.5
2,CACAAACAAAAACACACACACACACCCACAAAAATG [CACACA_site2429],10.1
3,TAATAAAAATAAAATTGTACTAATAACATTTCATTA [XGTACX_site3703],8.94
4,TATATATATATATATGGTACAGTTTATGCCTTTTAA [XGTACX_site6695],9.14
5,CTTATATATACATATACACACACACCCATATATATA [CACACA_site8705],10.1
6,TTTATTAAGAAACACACACACACACCCAAAATAAAA [CACACA_site242],10
7,AAAAATATGAAGACACAATATAGAAATAAAAATATA [XGTACX_negctrl_site244],9.44
8,AAAACATACATATATACACACATATATATATATATA [CACACA_site1852],9.57
9,TATATATATATATATACACACATATATATATTTATA [CACACA_site627],9.39
10,AAAAAAAAAAAATACACACAAACACAAATTAAATAA [CACACA_site3809],9.88
11,TGGATGTTAATATAGTGTACATTTATAAGTCAGTAT [XGTACX_site2949],9.45
12,CACAGATAAATTAACACACACACACGGATATTTATA [CACACA_site7788],10.2
13,CATTATAAGAAACACACACACATATATATATATATA [CACACA_site1051],9.73
14,TTTCTTATTTTTTTCACACACTAAACATTTCAAATG [CACACA_site5259],9.35
15,AAAAAGAAAAAACTTACACACATATATACACCCATG [CACACA_site8079],10.1
16,TCATTTCACAGACACACACACACAAGATATTTCCTT [CACACA_site7774],10
17,CAAATAAATATTAAAAGTACACACAGATACACTAAT [XGTACX_site3749],9.88
18,ATGTTGTACAAACACACACACAAAAAAAAAATAAAA [CACACA_site2406],9.89
19,AAAAAAAAAAAACACACACACACACTAGTATATAAA [CACACA_site4783],10.2
20,TTCATTAAAACGAATACACACATAAATATATAAAAG [CACACA_site4824],9.62
21,AAAAAAAATTCACACTGTACAAAAGCATAAATAAAC [XGTACX_site5408],9.75
22,TATACGCATATATACACACACATATATATATATATA [CACACA_site3416],9.66
23,CAAAAAAAATTATACACACACACACCCATATATATA [CACACA_site1044],10.2

row,Sequence,gcPBM binding intensity (ln)
1,CTCAATATTATTACTACACACAAATTAAAATTTTCC [CACACA_site4203],9.45
2,AAAACAGACAAACACACACACACATATATATATATA [CACACA_site3393],10
3,CAAATATATATTTTCTGTACAAATACAATTAATACT [XGTACX_site2694],9.13
4,ACTTATTTATTTTTAGTGCATTTAGTTTTATTTTAT,9.63
5,AATATATATATACATACATGCATACATATATATATA [TGCATGCA_site784],9.24
6,TTTACATATTTATATACACACTTTTGCGTGCGTGGT [CACACA_site6647],9.21
7,CACAGTGATATAAAAACACACATGAATTATAATTTC [CACACA_site1667],9.43
8,TACATATATTATTGCACACATATAAAATACCCCCAA [CACACA_site3895],9.82
9,AAGAAAATATAAAATGCACACTATAAATTGTATATA [CACACA_site7928],9.51
10,GCATATTTTATAATTTTACACACCATATAAAATAAT [CACACA_site8904],9.51
11,TATAAAATATAAATAAATAAATAAATATATATATAT [TGCATGCA_negctrl_site448],9.11
12,AGGATATATAATTAAGTGCATTAATTCAAAATAAAA [GTGCAC_site9702],9.17
13,AAAAAAAAAAAAAAAAAAAAAAAAAAATGAGATACA [GTGCAC_negctrl_site160],9.13
14,TATTTATATTTATATACACACATACATATTTATATT [CACACA_site6535],9.57
15,AACCACATACATATAACACACATATACAATATATAT [CACACA_site8607],9.65
16,AGCACAGACGGACACACACACATATATATATATATA [CACACA_site4341],9.88
17,CACAGATAAATTAACACACACACACCCATATATATA [CACACA_site3960],10.1
18,ACCATATAAATAAACACACACACACGGATATAAATA [CACACA_site7157],10.1
19,TATAATAGTTCATAGGTGCAATATAATAAATTTATA [GTGCAC_site9573],9.13
20,TATATATTAAAACACACACACATATATATATATATA [CACACA_site3787],9.67

# Source: the supplement of paper PMC11417369
